Assay outcomes (PubChem)
Sampled rows, rich in hits. Any-hit rate of the full collection: about 21%.
Pf growth 48h – P. falciparum growth inhibition at 48 hours (one generation) | Potency, µM (highest dose often 28.7 µM), inactives show top-dose activity change, negative = inhibition, most hits filed as inhibitors | actives 5.9% (n = 310,000) | AID 504832 | P. falciparum luciferase growth in erythrocytes, 48 h; also: potency is read from the fitted curve at half-maximal effect; % is scaled to controls: 0 for no effect and ±100 for the full control effect
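Cell-based growth assay: transgenic P. falciparum expressing firefly luciferase, cultured in red cells within RPMI 1640 containing 0.5% w/v Albumax, 24 mM bicarbonate and gentamycin. A drop in luciferase activity indicates inhibition.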
SARS PLP yeast – SARS-CoV PLP inhibition in yeast; actives 0.19% (n = 330,000); Potency, µM (top dose mostly 32.9 µM), for the others: top-dose activity, positive = growth rescue, hits mostly activators; S. cerevisiae expressing SARS-CoV PLpro, growth rescue; AID 485353; calls by dose curve; also: potency is read from the fitted curve at half-maximal effect; 0% is about no effect; nearly all actives have a fitted effect of over 55% in size
Shiga inhibitor – Shiga toxin inhibition. inhibition, % at 38.7 µM. Vero cells, Shiga toxin protein synthesis inhibition reporter. actives 9.2% (n = 290,000). AID 2315; in the data active = inhibition mostly above about 28%, no sharp cut-off; inactive = mostly below about 43%; also: 0% is about no effect
Pf growth 96h – P. falciparum growth inhibition at 96 hour, primary screen for plastid delayed-death inhibitors; actives 6.9% (n = 320,000); AID 504834; P. falciparum luciferase reporter growth, 96 h; Potency, µM (series often up to 28.7 µM), for inactives: top-dose activity change, negative = inhibition, hits mostly inhibitors; also: potency is read from the fitted curve at half-maximal effect; % is scaled to controls: 0 for no effect and ±100 for the full control effect
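Readout is luminescence from an integrated firefly luciferase in P. falciparum. Red cells, 2% hematocrit and 0.05% parasitemia final, were cultured with compound through two parasite generations (96 hours) at 37 C, 5% CO2.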
CHX counter – affects cycloheximide protein synthesis inhibition readout, counter-screen; cell reporter, cycloheximide protein synthesis inhibition counterscreen; max response, %; actives 12% (n = 300,000); AID 2314; in the data active = max response mostly above about 13%, no sharp cut-off; inactive = mostly below about 14%; also: read at 38.3 µM for the half of the compounds with a filed dose; 0% is about no effect
NS1 inh – blocks influenza NS1 protein function; actives 0.4% (n = 270,000); Potency, µM (top dose mostly 46.1 µM), for the others: at the top dose activity, positive = more growth; calls by dose curve; also: potency is read from the fitted curve at half-maximal effect; actives are rising curves; nearly all actives have a fitted effect of over 50% in size
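S. cerevisiae expressing influenza A NS1, grown in glucose, washed, then diluted 1:100 into pH 6.0 -URA galactose medium with 23 nl compound. Growth recovery read as OD600; NS1-free strain serves as control.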
An asterisk follows results filed as active; ? = inconclusive; / = no result shown; + = active, no number; [ ] = remark or other dose. Unless noted, calls follow the shape of the dose curve; as a rule, active = well fitted inhibition curve with a large enough effect; inconclusive = small, poorly fitted or top-dose-only effect, or another doubt; inactive = no such curve, though single readings can be large or run the other way.

SMILES | Pf growth 48h | SARS PLP yeast | Shiga inhibitor | Pf growth 96h | CHX counter | NS1 inh
Cn1c(=O)c2c(nc(NCCc3ccccc3)n2Cc2ccc(F)cc2)n(C)c1=O | 11.7µM* | -10.5% | -13.0 | ? | 8.4 | -100.7%
c1cc2c(cnc3cscc32)s1 | 20.7% | -0.9% | 19.2 | 60.3% | 16.3* | 17.0%
CN(C)c1ncc(CN2CCC(C(=O)Nc3ccc(-n4cccn4)cc3)CC2)s1 | 2.62µM* | 6.4% | -11.4 | 17.3% | -1.3 | 4.5%
CC(C)CCNC(=O)c1ccc2nc[nH]c2c1 | 38.9% | 10.2% | 51.5 | / | 24.4* | 1.7%
COc1ccccc1N=NC1C(=O)N(C(N)=S)N=C1C (stereo not drawn) | 11.3% | 8.9% | / | -24.8% | 1.5 | -35.5%
O=C(NCCN1CCCC1)C1CC(=O)N(C2CCCCC2)C1 (stereo not drawn) | 27.5% | -0.7% | -12.7 | 13.1µM* | -1.8 | ?
CCc1ccc(NC(=O)COc2ccc(F)cc2C(=O)c2cnn(-c3ccccc3)c2)cc1 | ? | -2.8% | + | ? | 27.3* | 1.5%
O=C(NCc1ccc(F)cc1)C(c1ccccc1)N(CC1CCCO1)C(=O)Cn1nnc2ccccc21 (stereo not drawn) | 8.28µM* | 18.0% | -3.7 | ? | -1.4 | -2.2%
Cc1noc(C)c1C(=O)OCC(=O)Nc1ncc(C(F)(F)F)cc1Cl | / | 1.1% | / | / | / | /
Cc1c(NC(=O)c2cccs2)cccc1NC(=O)c1cccs1 | 29.7% | / | 1.6 | -20.5% | -2.1 | 15.7%
CCOC(=O)C(=NCCCN1CCOCC1)NNc1cccc(C(F)(F)F)c1 | 1.8% | -5.6% | 19.4 | 0.0% | -8.2 | /
N/C(=N\OC(=O)c1ccccc1)c1cccnc1 | -0.3% | 0.4% | 66.0* | 0.0% | 46.8* | -3.6%
CC1=C(C)CC(C(=O)Nc2ccc3c(c2)OCO3)C(C(=O)O)C1 (stereo not drawn) | 20.2% | -0.2% | 40.7* | 15.4%[1.15 µM] | 28.5* | 0.3%
CN(C)S(=O)(=O)c1ccc2c(c1)nc(CCC(=O)NCCc1ccc(Cl)cc1)n2C | ? | 0.2% | 9.5 | ? | -2.2 | -7.8%
Cc1ccc(C)c(NC(=O)CSc2nccn2Cc2ccco2)c1 | 5.9% | 2.0% | 53.8* | 20.3% | 23.9* | 4.7%
O=C1OC(c2ccc(Br)cc2)=N/C1=C\N1CCCCC1 | 106.5% | -2.5% | 65.6* | ? | 22.6* | -9.9%
Cc1cc(=O)[nH]c(SCC(=O)c2ccc(C(C)C)cc2)n1 | 14.3% | -4.4% | 31.9* | 4.5% | 33.6* | -11.4%
COC(=O)CN1C(=O)C(C)(C)Oc2ccc(C(=O)NC3CCCC3)cc21 | -5.3% | -0.5% | -6.9 | 6.5% | -1.1 | 21.1%
COc1ccc(S(=O)(=O)N2CCOCC2)cc1NC(=O)Cc1sc(C)nc1-c1ccc(F)cc1 | ? | 1.1% | / | ? | / | /
CCOC(=O)C1=C(C)N=c2s/c(=C\c3ccc(OCC(=O)O)c(OC)c3)c(=O)n2C1c1ccc(OC)cc1 (stereo not drawn) | ? | -0.5% | -2.9 | ? | -1.7 | 8.1%
O=C(Nc1cc(S(=O)(=O)N2CCOCC2)ccc1N1CCCC1)c1ccc(F)cc1 | -21.0% | 0.6% | / | ? | / | /
CSc1sc(C(=O)N2CCCCC2)c(-c2cccs2)c1C#N | -1.5% | 0.1% | 2.6 | 2.9% | -0.4 | -6.8%
CCOc1cc(N2CCOCC2)c(OCC)cc1NC(=O)c1c(C)noc1C | 12.6% | -4.6% | / | 1.3% | / | /
CCc1nc2ccc(C(=O)NCc3ccccc3)cc2nc1CC | -16.8% | -0.3% | 2.6 | -1.2% | -0.4 | -4.5%
CCOC(=O)c1c(NC(=O)C(C)Sc2cccc[n+]2[O-])sc2c1CCN(Cc1ccccc1)C2 (stereo not drawn) | 9.28µM* | 9.7% | -13.7 | 5.22µM* | -4.7 | 1.4%
SMILES | Pf growth 48h | SARS PLP yeast | Shiga inhibitor | Pf growth 96h | CHX counter | NS1 inh
COc1ccc(C2C(O)C(c3c[nH]c4ccccc34)=NN2C(=O)CCl)cc1 (stereo not drawn) | 2.94µM* | 4.5% | -5.5 | ? | 8.3 | 19.2%
CS(=O)(=O)c1ccc(C(=O)OCC(=O)Nc2cccnc2Cl)cc1[N+](=O)[O-] | / | 9.7% | / | / | / | /
COc1ccc(-c2nn(-c3ccccc3)cc2/C=C/C(=O)N2CCN(c3ccccn3)CC2)cc1 | ? | -3.4% | -1.3 | 10.4µM* | -3.0 | /
NS(=O)(=O)c1ccc(CCNS(=O)(=O)c2ccc(Cl)s2)cc1 | / | -2.5% | / | / | / | /
Cc1cccc(CC2S/C(=N/c3cccc(C)n3)NC2=O)c1 (stereo not drawn) | 55.6% | -0.3% | -8.1 | 66.7% | -0.4 | -2.9%
C[N+]12CCCCC1C(COC(=O)c1ccc3c(c1)OCO3)CCC2 (stereo not drawn) | 9.28µM* | 0.0% | 5.1 | / | -1.7 | -1.5%
O=C(N/N=C/c1cccc([N+](=O)[O-])c1O)c1cccs1 | ? | ? | + | 69.2% | 37.8* | -24.2%
CC(=O)c1ccc(NC(=O)c2ccn(C(=O)OCC(C)C)n2)cc1 | 156.3% | -11.4% | 55.8* | 161.3% | 70.7* | -2.5%
O=C(CSc1nnc(-c2ccccc2)n1Cc1ccco1)NCc1ccc2c(c1)OCO2 | / | 12.7% | -6.6 | ? | 3.2 | -3.1%
N/C(=N\OC(=O)c1ccccc1Cl)c1cccnc1 | 61.3% | -4.8% | 61.2* | 28.7% | 37.8* | -5.9%
COc1cccc(NC(=O)Nc2nc(-c3ccc(OC)c(OC)c3)cs2)c1 | ? | -3.9% | 66.6* | 11.7µM* | 21.8* | -17.3%
CC(C(=O)N(C)C1CCS(=O)(=O)C1)N1C(=O)/C(=C/c2ccc(F)cc2)SC1=S (stereo not drawn) | 13.1µM* | -2.7% | 5.7 | 11.7µM* | 7.2 | 3.6%
CCOc1cccc(C(=O)NC(=S)Nc2ccc3c(c2)OCCO3)c1 | 81.0% | 13.3% | 113.5* | 13.0% | 61.4* | /
CC1CCCCC1NC1=NCCCS1 (stereo not drawn) | ? | -2.2% | 17.5 | -8.5% | -4.2 | -1.2%
Cc1ccc(S(=O)(=O)N2CCOC2CNC(=O)C(=O)NCCCN2CCOCC2)cc1 (stereo not drawn) | 124.2% | 4.3% | 11.5 | 2.8% | 2.6 | -2.3%
CCOC(=O)CN(C(=O)CSc1nnc(COc2ccc(OC)cc2)n1CC)c1ccccc1 | 8.28µM* | 0.4% | -5.5 | 6.57µM* | 2.0 | -32.8%
CC(C)CCn1c(CN2CCN(Cc3ccccc3)CC2)nc2c1c(=O)n(C)c(=O)n2C | 4.65µM* | 0.6% | -17.5 | ? | -4.8 | -6.1%
Cc1ccc(S(=O)(=O)N(C)c2ccccc2C(=O)Nc2ccc3c(c2)OCCO3)cc1 | 0.9% | -0.3% | 9.8 | 9.2% | -0.8 | -34.6%
CSCC(O)Cn1ncc2ccccc2c1=O (stereo not drawn) | 38.2% | -4.8% | 32.6 | 33.0% | 20.9* | -2.7%
